# IL1B secr inh: qHTS for Inhibitors of Inflammasome Signaling: IL-1-beta AlphaLISA Primary Screen | THP-1 LPS/ATP IL-1B secretion, AlphaLISA, 16 h; hits give low values | 360,000 tested, 4.7% active | activity change, % at 57.5 µM; in the data active means activity change below about -50%; inconclusive means mostly about -30% to -49%
#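 THP-1 cells pretreated 1 hr with compounds (up to 57.5 uM final), then stimulated with LPS (250 ng/mL final) plus ATP (1.25 mM final); secreted IL-1B measured by AlphaLISA after 16 hr, decreased signal indicating inhibition.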
# TDP1 cell CPT: qHTS for Inhibitors of human tyrosyl-DNA phosphodiesterase 1 (TDP1): qHTS in cells in presence of CPT. chicken DT40 Tdp1-/-;hTDP1 cells + 20 nM CPT, ATP luminescence, 48 h. Potency, µM (doses to about 46.2 µM), inactives show at the top dose activity change, negative = growth inhibition, actives largely listed as inhibitors. 420,000 tested, 12% active; further: potency means the concentration at half of the fitted maximal effect; nearly all actives have a fitted effect of over 55% in size
#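 Chicken DT40 Tdp1-/- cells complemented with human TDP1, 400 cells/well, exposed to compounds plus 20 nM camptothecin for at least 48 h at 37 C; viability read as ATP content by CellTiter-Glo luminescence.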
# Gal4-VP16 FLuc: VP16 counterscreen qHTS for inhibitors of ROR gamma transcriptional activity; Drosophila S2 Gal4-VP16 UAS-luciferase, luminescence, 20 h; Potency, µM (doses to about 53.6 µM), for the others: at the top dose activity, negative = inhibition, actives largely listed as inhibitors; 310,000 tested, 3.5% active; AID 2546, 2010;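 further: Gal4-VP16 expression switched on by copper sulfate through the metallothionein promoter; potency means the concentration at half of the fitted maximal effect; nearly all actives have a fitted effect of over 50% in size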
# TDP1 cell noCPT: qHTS for Inhibitors of human tyrosyl-DNA phosphodiesterase 1 (TDP1): qHTS in cells in absence of CPT | DT40 Tdp1-/- hTDP1 cells, no CPT, ATP luminescence, 48 h | Potency, µM (highest dose often 46.2 µM), for the others: at the highest dose activity change, negative = growth inhibition, actives largely listed as inhibitors | 420,000 tested, 15% active | AID 686978, 2013; further: potency means the concentration at half of the fitted maximal effect; nearly all actives have a fitted effect of over 55% in size
#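 Compound effects on proliferation are scored in DT40 Tdp1-/-;hTDP1 cells in the absence of CPT. ATP levels (CellTiter-Glo luminescence) are recorded after a ≥48 hr, 37 °C incubation.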
# RORg inh: qHTS for inhibitors of ROR gamma transcriptional activity; Drosophila S2 Gal4-RORgamma UAS-luciferase reporter, 20 h; Nuclear receptor ROR-gamma (Mus musculus), P51450; AID 2551, 2010; Potency, µM (doses to about 53.6 µM), without a hit: top-dose activity change, negative = inhibition, most hits filed as inhibitors; 310,000 tested, 5.4% active; further: potency means the concentration at half of the fitted maximal effect; nearly all actives have a fitted effect of over 60% in size
# Target sequence (P51450 whole entry, looked up, the tested form may be a part): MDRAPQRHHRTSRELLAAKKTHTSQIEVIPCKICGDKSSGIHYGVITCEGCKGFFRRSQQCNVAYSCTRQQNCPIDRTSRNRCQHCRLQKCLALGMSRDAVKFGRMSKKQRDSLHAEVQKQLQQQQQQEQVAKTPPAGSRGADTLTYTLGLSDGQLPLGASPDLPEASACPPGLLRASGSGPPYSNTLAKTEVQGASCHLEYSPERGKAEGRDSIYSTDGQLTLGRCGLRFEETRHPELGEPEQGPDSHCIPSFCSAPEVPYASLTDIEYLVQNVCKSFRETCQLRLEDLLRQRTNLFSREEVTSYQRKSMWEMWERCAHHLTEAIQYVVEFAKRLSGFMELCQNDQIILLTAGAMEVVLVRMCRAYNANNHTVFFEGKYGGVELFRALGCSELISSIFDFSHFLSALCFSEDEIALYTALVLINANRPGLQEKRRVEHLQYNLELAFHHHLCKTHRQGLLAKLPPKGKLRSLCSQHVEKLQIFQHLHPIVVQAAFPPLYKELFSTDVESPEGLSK
#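 A Gal4/UAS one-hybrid system in insect cells: metallothionein-promoter Gal4–ROR gamma fusion plus Photinus luciferase reporter. Copper sulfate 700 uM final, 20 hr ambient incubation, luminescent detection after 10 min with reagent.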
# ELG1 repair inh: qHTS screen for small molecules that inhibit ELG1-dependent DNA repair in human embryonic kidney (HEK293T) cells expressing luciferase-tagged ELG1; HEK293T ELG1-luciferase reporter, luminescence, 16 h; DNA damage induced by 5-fluorouridine; AID 504467, 2011; Potency, µM (series often up to 46.1 µM), for the others: top-dose activity change, negative = inhibition, most hits filed as inhibitors; 330,000 tested, 2.3% active; further: potency means the concentration at half of the fitted maximal effect; nearly all actives have a fitted effect of over 55% in size
#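 HEK293T cells expressing luciferase-tagged ELG1 (2,000/well) received 5-Fluorouridine plus compound or DMSO for 16 hr at 37 °C. Luciferase was read by ONE-Glo luminescence after 30 min at room temperature.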
# Active calls of the source: *; ? = inconclusive; / = no result given; [ ] = dose if it differs, or a comment. Shown are actives, neighbours in structure and some others; about 21% of the full set was active somewhere. Unless noted, the call rests on the fitted dose curve; in most records, active means well fitted curve in the direction sought with a large enough effect; inconclusive means small, poorly fitted or top-dose-only effect, or another doubt; inactive means no such curve, though single readings can be large; an effect the other way counts as inactive or inconclusive. On the % scale 0 is the no-effect control and ±100 the full control effect.
SMILES,IL1B secr inh,TDP1 cell CPT,Gal4-VP16 FLuc,TDP1 cell noCPT,RORg inh,ELG1 repair inh
CCOC(=O)c1c(NC(=O)CC2SC(N)=NC2=O)sc2c1CCC(C)C2 (configuration not stated),-52*,5%,-21%,-20%,33%,-1%
Cc1ccccc1S(=O)(=O)NC1OC(=O)C(Oc2ccccc2)=C1Br (configuration not stated),0,-7%,11%,2%,-31%,5%
FC(F)Oc1ccc(-n2cc(-c3ccc(Cl)cc3)[n+]3c2CCCCC3)cc1,-19,4.6µM*,-14%,4.6µM*,6%,?
CC(C)(C)C(=O)OC/C(N)=N/OC(=O)c1ccccc1,-11,?,-12%,-14%,0%,-2%
CCC(=O)c1ccc(N2CCN(S(=O)(=O)c3ccccc3)CC2)c(F)c1,23,-24%,-11%,?,-11%,13%
CCC(C)(C)NC(=O)C1CCC(CNS(=O)(=O)c2ccc3c(c2)CC(C)N3C(C)=O)CC1 (configuration not stated),/,16µM*,/,12µM*,/,/
CC1(C)Cc2c(cnn2-c2ccc(F)cc2)C(NC(=O)CCN2CCCC2=O)C1 (configuration not stated),34,18µM*,?,?,43%,?
Cc1ccc(C(=O)Nc2cccc(-c3ccc(N4CCOCC4)nn3)c2)cc1[N+](=O)[O-],-3,10µM*,/,?,/,?
CC(C)(C)OC(=O)[C@H](CCCCN)NC(=O)c1nc[nH]c1C(=O)NCCCCCN,16,-2%,/,-10%,/,14%
Cc1[nH]c2ccccc2c1/C=N/Nc1ccccn1,/,/,?,/,?,2%
CC(C)NC(=O)N(C)C[C@H]1Oc2ccc(NC(=O)Nc3ccc(C(F)(F)F)cc3)cc2C(=O)N([C@H](C)CO)C[C@@H]1C,-18,-8%,/,-16%,/,19%
CCc1ccc(C(=O)NNc2ccc(Cl)cc2)cc1,-23,-9%,-8%,-17%,31%,?
COc1ccc(Br)cc1-c1nc(CCl)cs1,-3,13µM*,-4%,15µM*,12%,6%
O=C(CNc1ccccc1)N/N=C/c1ccc([N+](=O)[O-])o1,?,10µM*,?,7.3µM*,1%,?
O=C(NCCc1c[nH]c2ccccc12)C(=O)NCC1OCCCN1S(=O)(=O)c1ccc(F)cc1 (configuration not stated),0,18µM*,-11%,?,31%,?
CCCc1noc(-c2ccc(NCc3ccccc3OC)c([N+](=O)[O-])c2)n1,/,10µM*,/,7.3µM*,/,/
Cc1ccc(Nc2cc(C)nc3c(C)cccc23)cc1,-88*,?,0%,?,-21%,-19%
COc1cccc(-c2nc(C(N)=O)c3[nH]c(=O)n(-c4cccc(Cl)c4)c3n2)c1OC,-9,0%,9%,9%,44%,?
C=C[C@@]1(C)CC(=O)[C@@]2(O)[C@@]3(C)[C@@H](O)CCC(C)(C)[C@@H]3[C@H](O)[C@H](OC(C)=O)[C@@]2(C)O1,/,4%,-7%,?,-2%,/
CN(C)S(=O)(=O)c1cc(NC(=O)CNCc2ccccc2)ccc1Cl,11,-28%,2%,?,?,17%
COc1ccccc1C1NC=C([N+](=O)[O-])C=C1[N+](=O)[O-] (configuration not stated),-11,-4%,?,-7%,-45%,-23%
CN(C(=O)c1ccc(NC(=O)Cc2cccc(NC(=O)C3CCCN(C(=O)C4CC4)C3)c2)cc1)C1CCCC1 (configuration not stated),16,?,/,-29%,/,-3%
CCn1c(N2CCN(Cc3ccc([N+](=O)[O-])cc3)CC2)nc2ccccc21,-18,?,4%,21µM*,-17%,?
Cc1csc(NC(=O)CSc2ccccc2F)n1,-14,?,?,?,23%,?
c1ccc(CN2CCN(C(c3ccccc3)c3ccccc3)CC2)cc1,5,?,-1%,?,-14%,-10%
SMILES,IL1B secr inh,TDP1 cell CPT,Gal4-VP16 FLuc,TDP1 cell noCPT,RORg inh,ELG1 repair inh
Fc1cccc(-c2nnn3c2nc(NC2CCCCC2)c2ccccc23)c1,/,?,/,26µM*,/,/
Cn1cccc1C(=O)N1CCC2(CCN(Cc3nccs3)CC2)CC1,/,-2%,7%,-19%,0%,/
O=C(O)CSc1nnc(NC(=O)c2ccc3c(c2)OCO3)s1,34,7%,13µM*,-1%,13µM*,-10%
Cc1ccc(S(=O)(=O)Nc2ccccc2CNc2cccc(C)n2)cc1,10,?,-7%,16µM*,16%,1%
CSc1ccc(/C=N/n2c(C3CCCCC3)n[nH]c2=S)cc1,-62*,?,?,?,1.6µM*,?
C[C@@H]1[C@H]2[C@@H]3CC[C@@H](C3)[C@H]2CN[C@H]1c1cn(Cc2ccccc2)c2ccccc12,-27,16µM*,/,?,/,4%
Cc1ccc(-c2nnn3c2nc(NCCc2ccccc2)c2ccccc23)cc1,/,2%,/,-23%,/,/
Cc1ccc(NC(=S)NCCSc2ccc(Cl)cc2)cc1,-91*,-27%,0.89µM*,?,0.79µM*,-22%
CCN(CC)S(=O)(=O)c1cccc(-c2nnc(SCCCC(=O)c3ccccc3)o2)c1,24,?,12%,?,35%,?
Cc1ccc(N(CC(=O)NCC(O)c2ccccc2)S(=O)(=O)c2ccc(C)cc2)cc1 (configuration not stated),-94*,-1%,0%,-23%,8%,0%
Cc1ccc(-n2ncc(C(=O)N3CCN(C4CCCCC4)CC3)c2C2CCN(C(=O)OC(C)(C)C)CC2)cc1C,/,8.2µM*,/,7.3µM*,/,/
CC(OC(=O)Cn1cc(C(F)(F)F)ccc1=O)C(=O)N(C)c1ccccc1 (configuration not stated),7,-17%,/,-1%,/,-14%
Brc1cc(-c2ccccc2)nc(-c2ccccc2)n1,-84*,5%,/,-16%,/,/
Cc1cccnc1Sc1c([N+](=O)[O-])ncn1C,-11,-10%,14%,2%,-9%,10%
